The text below walks through data of PubChem BioAssay (NCATS).

Where “and” joins values, the source holds several entries; their conditions need not be identical. Equal values may be shown once. Results filed as inconclusive are left out. Calls of active or inactive are those of the source. Unless noted, the call rests on the fitted dose curve; in most records, active means well fitted curve in the direction sought with a large enough effect; inconclusive means small, poorly fitted or top-dose-only effect, or another doubt; inactive means no such curve, though single readings can be large; an effect the other way counts as inactive or inconclusive.

Assay [1] addresses Estrogen receptor (Homo sapiens) (UniProt P03372). Nature of the assay: qHTS assay for small molecule antagonists of estrogen receptor alpha signaling (AID 588513; active means well fitted curve in the direction sought with a large enough effect in the signal ratio, with a control signal flat, not every such curve was filed as active; the % refers to the signal ratio; further: on the % scale 0 is the no-effect control and ±100 the full control effect). The gist of the method: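 Fluorescence from CCF4 substrate after 2 h at room temperature gave reporter activity; cells had been exposed to compound and 0.5nM 17-beta-estradiol for 18 h at 37 C. Hill-equation fitting yielded IC50 and maximal response.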

Assay [2] has the same target. Briefly: qHTS assay for small molecule agonists of estrogen receptor alpha signaling (AID 588514; calls by dose curve;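 further: 0% = vehicle only and 100% = reference agonist; nearly all actives have a fitted effect of over 70% in size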). The method, boiled down: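 Read-out: CCF4 fluorescence from a beta-lactamase reporter in ER-alpha-UAS-bla HEK 293 cells after 18 hrs of compound exposure at 37 C. Normalized to 20 nM 17-beta-estradiol (100%) and DMSO (0%).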
In general terms: qHTS replaces the single test concentration by a dilution series.

For assay [3], the target named is Peroxisome proliferator-activated receptor gamma (Homo sapiens) (UniProt P37231). Briefly: qHTS assay for small molecule agonists of peroxisome proliferator-activated receptor gamma signaling (AID 588536; active means well fitted curve in the direction sought with a large enough effect in the signal ratio, with a control signal flat, not every such curve was filed as active; the % refers to the signal ratio;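 further: 0% = DMSO basal wells and 100% = rosiglitazone at 2 µM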). The gist of the method:
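Beta-lactamase reporter read-out: CCF4 fluorescence (ex 405, em 460/530 nm) after 2 h at RT. HEK293 GeneBLAzer cells were treated for 16 h at 37 C. Hill fits gave EC50 and efficacy versus 2 uM rosiglitazone (100%) and DMSO (0%).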

The nature of assay [4]: qHTS assay for small molecule agonists of retinoid X receptor alpha signaling (AID 588544). Conditions: HEK293T RXRa-UAS-bla, beta-lactamase reporter, 18 h; 530 nm emission.
Assay [5] is described as follows: qHTS assay for small molecule antagonists of retinoid X receptor alpha signaling (AID 588546; active means well fitted inhibition curve with a large enough effect in the signal ratio, with a control signal flat, not every such curve was filed as active; the % refers to the signal ratio;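 further: cells stimulated with 9-cis-retinoic acid as agonist; on the % scale 0 is the no-effect control and ±100 the full control effect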). Conditions: HEK293T RXRa-UAS-bla, beta-lactamase ratio, antagonist mode; measured here: W530 green channel, cytotoxicity proxy. The method, boiled down: (§1)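 Beta-lactamase reporter inhibition, read as CCF4 fluorescence ratio (ex 405, em 460/530 nm) after 2 h at RT. HEK293T UAS-bla cells, 2500/well, were stimulated with 9-cis-RA at 500 or 100 nM final alongside test compound for 18 h at 37 C.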

In assay [6] the target is Retinoic acid receptor RXR-alpha (Homo sapiens) (UniProt P19793). Described as above. Conditions: HEK293T RXRa-UAS-bla, beta-lactamase ratio, antagonist mode. The method, boiled down:
as §1

The target of assay [7] is Thyroid hormone receptor beta (Homo sapiens) (UniProt P10828). Nature of the assay: qHTS assay for small molecule antagonists of thyroid hormone receptor beta signaling (AID 588547; active means well fitted inhibition curve with a large enough effect in the signal ratio, with a control signal flat, not every such curve was filed as active; the % refers to the signal ratio;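 further: cells stimulated with 0.4 nM T3 agonist during compound exposure; series mostly up to about 77 µM; on the % scale 0 is the no-effect control and ±100 the full control effect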). As to conditions: TR-UAS-bla HEK293, beta-lactamase ratio, antagonist mode, 18 h. The method, boiled down: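 Inhibition of T3-driven (0.4nM final) beta-lactamase reporter activity was measured over 0.59 nM to 92 uM compound after 18 h at 37 C. The cells were GripTite HEK293 TR-UAS-bla in charcoal/dextran-stripped serum, with CCF4 ratio read-out and IC50 from Hill fits.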
Chain of Thyroid hormone receptor beta (Homo sapiens) (P10828 whole entry, looked up): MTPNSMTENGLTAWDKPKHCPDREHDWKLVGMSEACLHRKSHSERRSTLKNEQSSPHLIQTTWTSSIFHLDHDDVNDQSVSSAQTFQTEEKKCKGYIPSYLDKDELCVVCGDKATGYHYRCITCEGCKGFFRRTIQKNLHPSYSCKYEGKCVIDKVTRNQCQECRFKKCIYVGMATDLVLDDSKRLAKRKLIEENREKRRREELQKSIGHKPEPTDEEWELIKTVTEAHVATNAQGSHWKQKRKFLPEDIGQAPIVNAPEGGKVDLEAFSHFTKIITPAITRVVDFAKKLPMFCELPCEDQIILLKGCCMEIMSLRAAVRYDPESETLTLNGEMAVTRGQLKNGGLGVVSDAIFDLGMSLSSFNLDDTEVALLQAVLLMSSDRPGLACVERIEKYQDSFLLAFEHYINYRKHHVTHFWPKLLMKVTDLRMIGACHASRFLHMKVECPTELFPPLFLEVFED

Assay [8] in a line: qHTS assay for small molecule activators of the p53 signaling pathway (AID 651743; active means well fitted activation curve with a large enough effect in the signal ratio, not every such curve was filed as active; the % refers to the signal ratio; further: series mostly up to about 92 µM; % of control where 0% means no effect). Conditions: HCT-116 p53RE-bla, beta-lactamase FRET ratio, 16 h; activation: stronger effect = higher value. The gist of the method: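 A beta-lactamase reporter under p53 response element control, stably carried by HCT-116 cells, reported pathway activation. Test compounds were applied for 16 hours at 37 C, and fluorescence was measured 2 hours after adding the B/G FRET substrate.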

The nature of assay [9]: qHTS assay for environmental chemicals that activate the Aryl hydrocarbon Receptor (AhR) signaling pathway (AID 651777). Further: % of control where 0% means no effect; nearly all actives have a fitted effect of over 15% in size. Conditions: 1A2-DRE human hepatoma cells, luciferase, 24 h; activation: stronger effect = higher value. The method, boiled down:
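1A2-DRE human hepatoma reporter line; 1,200 cells/well; cmpd or DMSO 24 h, 37 C/5% CO2; One-Glo 30 min RT; luciferase lum.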

Assay [10] concerns the target Peroxisome proliferator-activated receptor alpha (Homo sapiens) (UniProt Q07869). Nature of the assay: qHTS assay for small molecule agonists of the peroxisome proliferator-activated receptor alpha (PPARalpha) signaling pathway (AID 651778). Further: % of control where 0% means no effect. As to conditions: PathHunter PPARalpha complementation, chemiluminescence, 6 h; max response: stronger effect = higher value. The gist of the method:
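Chemiluminescence from complemented enzyme reported PPARalpha activation in cells after 6 hr of compound treatment at 37 C. The detection reagent was incubated for 60 min at room temperature, and compounds were scored as agonists.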

Assay [11] can be described thus: qHTS assay for small molecule agonists of the antioxidant response element (ARE) signaling pathway measured by Nrf2-dependant transcriptional activity (AID 720636; active means well fitted curve in the direction sought with a large enough effect in the repeat runs; an effect the other way counts as inactive or inconclusive;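 further: HepG2 cells with an ARE-driven luciferase reporter; % of control where 0% means no effect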). The gist of the method:
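Cells: ARE-luc HepG2 with Nrf2-responsive luciferase. Medium contained 1% dialyzed FBS. Compound exposure lasted 16 hr at 37 C and 5% CO2, followed by ONE-Glo luciferase detection.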

The nature of assay [12]: qHTS assay for small molecule agonists of the antioxidant response element (ARE) signaling pathway measured by Nrf2-dependant transcriptional activity - cell viability counter screen (AID 720653; active means well fitted curve in the direction sought with a large enough effect in the repeat runs; an effect the other way counts as inactive or inconclusive; further: on the % scale 0 is the no-effect control and ±100 the full control effect). Conditions: ARE-bla HepG2 viability, CellTiter-Glo ATP luminescence, 16 h; max response: stronger effect = lower value. The gist of the method: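 Cytotoxicity counter screen: intracellular ATP quantified by CellTiter-Glo luminescence in the same ARE-bla HepG2 plates, after 16 h compound exposure and a 2 h beta-lactamase substrate step.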

Assay [13] is described as follows: qHTS assay for cell viability of HEK293 cells (AID 743288). Further: on the % scale 0 is the no-effect control and ±100 the full control effect; nearly all actives have a fitted effect of over 50% in size. Conditions: ATP luminescence (CellTiter-Glo), 18 h; max response: stronger effect = lower value. The method, boiled down:
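Viable-cell counts were inferred from luciferase-based ATP content in HEK293 cells seeded at 2,000/well, pre-incubated ≥5 h, then dosed with DMSO-solubilised compounds for 18 h at 37 C.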

Assay [14] can be described thus: qHTS assay for cell viability of the p53RE-bla HCT-116 cell line (AID 743292). Further: on the % scale 0 is the no-effect control and ±100 the full control effect; nearly all actives have a fitted effect of over 55% in size. The gist of the method: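 HCT-116 p53RE-bla cells seeded 4,000/well; 5 h at 37 C; compound (DMSO) added; 16 h at 37 C; CellTiter-Glo added, 30 min RT; luminescence read.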
Assay [15] deals with Nuclear receptor subfamily 1 group I member 2 (Rattus norvegicus) (UniProt Q9R1A7). Nature of the assay: qHTS assay for small molecule activators of the rat pregnane X receptor (rPXR) signaling pathway (AID 651751; call rule not given here; further: 0% is about no effect). As to conditions: rPXR reporter cells, luciferase (One-Glo), 24 h.
Chain of Nuclear receptor subfamily 1 group I member 2 (Rattus norvegicus) (Q9R1A7 whole entry, looked up): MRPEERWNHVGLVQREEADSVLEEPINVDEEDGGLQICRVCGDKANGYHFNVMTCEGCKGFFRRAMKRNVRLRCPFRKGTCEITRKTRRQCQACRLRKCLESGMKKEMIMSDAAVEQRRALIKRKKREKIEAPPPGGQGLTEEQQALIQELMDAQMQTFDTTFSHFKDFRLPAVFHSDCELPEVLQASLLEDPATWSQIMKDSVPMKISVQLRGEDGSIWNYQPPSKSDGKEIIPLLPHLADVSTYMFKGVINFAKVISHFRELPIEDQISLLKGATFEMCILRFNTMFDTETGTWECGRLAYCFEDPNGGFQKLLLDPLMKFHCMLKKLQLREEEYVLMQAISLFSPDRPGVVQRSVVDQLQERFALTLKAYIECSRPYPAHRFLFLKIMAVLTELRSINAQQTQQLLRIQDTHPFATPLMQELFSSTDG
For assay [16], the target named is Glucocorticoid receptor (Homo sapiens) (UniProt P04150). Briefly: qHTS assay for small molecule agonists of glucocorticoid receptor signaling (AID 588532; active means well fitted curve in the direction sought with a large enough effect in the signal ratio, with a control signal flat; the % refers to the signal ratio;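 further: 100% = dexamethasone at 0.1 µM and 0% = DMSO only wells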). As to conditions: HeLa MMTV-bla, beta-lactamase ratio, agonist, 18 h; stronger effect = higher value; percent of dexamethasone control, DMSO zero. The method, boiled down:
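Agonist-mode qHTS: GRE-driven beta-lactamase in HeLa cells exposed 18 h to titrated compounds (up to 92 uM), then CCF4 ratio read after 2 h at RT; Hill-fitted EC50, efficacy relative to 0.1 uM dexamethasone.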

A short description of assay [17]: qHTS assay for small molecule antagonists of peroxisome proliferator-activated receptor delta signaling (AID 588535; active means well fitted inhibition curve with a large enough effect in the signal ratio, with a control signal flat, not every such curve was filed as active; the % refers to the signal ratio;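 on max response: cells co-treated with a PPAR-delta agonist as stimulator during compound exposure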). As to conditions: HEK293T PPARd-UAS-bla, beta-lactamase FRET ratio, 18 h; 460 nm channel. The method, boiled down:
(§2)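 Antagonist-mode qHTS using GeneBLAzer PPAR-delta-UAS-bla HEK293T cells; compound exposure 18 hrs at 37 C over a titration. Ratiometric CCF4 fluorescence at 460/530 nm; concentration-response points fitted to the Hill equation.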

In assay [18] the target is Peroxisome proliferator-activated receptor delta (Homo sapiens) (UniProt Q03181). The description is as above. The gist of the method:
as §2

In assay [19] the target is Thyroid hormone receptor beta (Homo sapiens) (UniProt P10828). Briefly: qHTS assay for small molecule agonists of thyroid hormone receptor beta signaling (AID 588545; calls by dose curve;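 further: 0% = DMSO only and 100% = 10 nM T3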). The method, boiled down:
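Beta-lactamase reporter activity under TR response element control is measured in HEK 293 cells after 18 hrs compound exposure. Signal is ratiometric CCF4 fluorescence, 460/530 nm.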

A short description of assay [20]: qHTS assay for small molecule activators of the human pregnane X receptor (PXR) signaling pathway (AID 720659; call rule not given here; further: 0% is about no effect).

Chain of Peroxisome proliferator-activated receptor alpha (Homo sapiens) (Q07869 whole entry, looked up): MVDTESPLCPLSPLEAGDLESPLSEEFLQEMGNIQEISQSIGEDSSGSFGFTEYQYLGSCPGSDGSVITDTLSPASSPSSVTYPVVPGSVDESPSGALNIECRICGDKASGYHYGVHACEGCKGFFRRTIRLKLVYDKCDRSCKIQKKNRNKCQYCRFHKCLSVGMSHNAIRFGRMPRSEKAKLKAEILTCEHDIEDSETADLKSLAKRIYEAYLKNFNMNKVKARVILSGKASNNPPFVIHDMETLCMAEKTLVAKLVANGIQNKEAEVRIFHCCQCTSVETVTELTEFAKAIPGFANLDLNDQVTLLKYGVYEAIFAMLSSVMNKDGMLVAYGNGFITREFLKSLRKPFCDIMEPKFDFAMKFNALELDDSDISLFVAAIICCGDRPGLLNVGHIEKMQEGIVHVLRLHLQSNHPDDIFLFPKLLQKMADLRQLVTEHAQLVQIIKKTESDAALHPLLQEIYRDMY
Chain of Peroxisome proliferator-activated receptor gamma (Homo sapiens) (P37231 whole entry, looked up): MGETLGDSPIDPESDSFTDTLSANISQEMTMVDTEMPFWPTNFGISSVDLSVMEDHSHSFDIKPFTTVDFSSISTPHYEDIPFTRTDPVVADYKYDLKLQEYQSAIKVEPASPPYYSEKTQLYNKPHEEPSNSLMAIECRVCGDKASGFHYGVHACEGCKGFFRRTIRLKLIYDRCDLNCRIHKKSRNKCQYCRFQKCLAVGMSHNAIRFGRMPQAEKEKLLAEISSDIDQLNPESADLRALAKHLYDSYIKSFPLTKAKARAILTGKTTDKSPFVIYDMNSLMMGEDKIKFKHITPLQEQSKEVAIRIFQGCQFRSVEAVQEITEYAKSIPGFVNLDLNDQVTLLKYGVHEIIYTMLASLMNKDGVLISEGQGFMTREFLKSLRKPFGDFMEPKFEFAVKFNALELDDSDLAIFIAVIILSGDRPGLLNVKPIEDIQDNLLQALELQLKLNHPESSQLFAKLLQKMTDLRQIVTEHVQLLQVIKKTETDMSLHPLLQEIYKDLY
Chain of Estrogen receptor (Homo sapiens) (P03372 whole entry, looked up): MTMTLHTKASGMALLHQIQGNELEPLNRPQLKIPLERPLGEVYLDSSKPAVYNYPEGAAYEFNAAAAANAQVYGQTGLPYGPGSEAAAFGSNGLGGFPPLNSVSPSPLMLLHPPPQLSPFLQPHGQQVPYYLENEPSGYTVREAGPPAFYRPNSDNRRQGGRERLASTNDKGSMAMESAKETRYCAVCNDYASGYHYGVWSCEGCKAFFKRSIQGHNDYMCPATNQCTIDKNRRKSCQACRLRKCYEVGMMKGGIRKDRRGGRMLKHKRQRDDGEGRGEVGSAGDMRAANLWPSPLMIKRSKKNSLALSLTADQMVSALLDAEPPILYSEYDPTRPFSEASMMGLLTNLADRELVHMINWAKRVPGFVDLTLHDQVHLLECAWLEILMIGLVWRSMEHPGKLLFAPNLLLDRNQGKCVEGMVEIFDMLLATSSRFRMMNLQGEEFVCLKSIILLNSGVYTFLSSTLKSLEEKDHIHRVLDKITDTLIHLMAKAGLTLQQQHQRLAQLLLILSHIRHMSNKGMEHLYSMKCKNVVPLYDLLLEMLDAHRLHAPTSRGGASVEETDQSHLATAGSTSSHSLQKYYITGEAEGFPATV
Chain of Retinoic acid receptor RXR-alpha (Homo sapiens) (P19793 whole entry, looked up): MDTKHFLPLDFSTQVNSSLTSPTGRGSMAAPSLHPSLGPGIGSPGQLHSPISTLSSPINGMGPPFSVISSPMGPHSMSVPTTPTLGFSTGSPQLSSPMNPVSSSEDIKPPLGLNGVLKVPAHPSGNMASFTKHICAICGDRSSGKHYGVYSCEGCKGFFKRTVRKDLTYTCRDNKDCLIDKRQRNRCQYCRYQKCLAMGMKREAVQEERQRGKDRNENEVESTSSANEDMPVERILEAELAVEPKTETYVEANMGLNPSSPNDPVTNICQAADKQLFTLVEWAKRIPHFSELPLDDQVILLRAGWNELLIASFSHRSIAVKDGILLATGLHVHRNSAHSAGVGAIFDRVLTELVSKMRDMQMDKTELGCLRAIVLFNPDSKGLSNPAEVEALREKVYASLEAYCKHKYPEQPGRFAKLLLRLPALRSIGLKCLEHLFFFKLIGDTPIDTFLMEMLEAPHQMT
Chain of Glucocorticoid receptor (Homo sapiens) (P04150 whole entry, looked up): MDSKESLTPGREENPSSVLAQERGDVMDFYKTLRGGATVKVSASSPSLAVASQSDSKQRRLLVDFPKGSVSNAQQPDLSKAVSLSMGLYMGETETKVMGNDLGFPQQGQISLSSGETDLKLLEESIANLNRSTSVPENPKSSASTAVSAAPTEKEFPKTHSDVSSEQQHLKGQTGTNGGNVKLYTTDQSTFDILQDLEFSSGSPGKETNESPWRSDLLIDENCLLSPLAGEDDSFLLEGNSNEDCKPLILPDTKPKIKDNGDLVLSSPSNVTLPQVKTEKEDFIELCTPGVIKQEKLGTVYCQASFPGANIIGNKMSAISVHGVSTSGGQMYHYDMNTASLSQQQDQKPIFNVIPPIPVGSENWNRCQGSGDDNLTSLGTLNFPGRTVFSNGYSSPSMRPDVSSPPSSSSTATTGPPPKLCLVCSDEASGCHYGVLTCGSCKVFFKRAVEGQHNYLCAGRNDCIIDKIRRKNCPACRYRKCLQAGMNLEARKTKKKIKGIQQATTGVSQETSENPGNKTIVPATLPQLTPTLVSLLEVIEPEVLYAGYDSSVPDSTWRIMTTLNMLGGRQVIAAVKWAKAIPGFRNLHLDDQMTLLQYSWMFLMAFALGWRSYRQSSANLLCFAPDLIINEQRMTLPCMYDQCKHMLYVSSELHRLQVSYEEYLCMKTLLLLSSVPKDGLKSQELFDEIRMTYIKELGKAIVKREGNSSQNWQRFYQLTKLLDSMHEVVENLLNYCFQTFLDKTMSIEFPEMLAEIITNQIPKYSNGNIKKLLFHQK
Chain of Peroxisome proliferator-activated receptor delta (Homo sapiens) (Q03181 whole entry, looked up): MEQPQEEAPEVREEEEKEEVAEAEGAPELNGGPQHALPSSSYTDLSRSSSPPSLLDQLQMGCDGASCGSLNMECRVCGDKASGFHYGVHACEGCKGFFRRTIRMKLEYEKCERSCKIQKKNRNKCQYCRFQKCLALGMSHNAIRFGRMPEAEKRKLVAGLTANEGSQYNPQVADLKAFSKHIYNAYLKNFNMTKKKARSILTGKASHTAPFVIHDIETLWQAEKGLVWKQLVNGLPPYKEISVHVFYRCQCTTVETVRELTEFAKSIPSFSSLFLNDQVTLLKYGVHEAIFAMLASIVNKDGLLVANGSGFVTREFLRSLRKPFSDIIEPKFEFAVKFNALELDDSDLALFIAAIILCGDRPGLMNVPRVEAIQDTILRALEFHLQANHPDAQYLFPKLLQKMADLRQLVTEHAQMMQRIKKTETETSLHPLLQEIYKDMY

`OCC(CO)(CO)COCC(CO)(CO)CO`: the Potency result in assay [1], in assay [2], in assay [11] and in [14] was “inactive” in each case. For the same molecule, the molecule was called inactive in assay [3]. For the same molecule, the max response in assay [4] is -6.03%; in assay [5], -4.98%; in assay [6], -11.8% (inactive); in assay [10], 0.242% (inactive); in assay [12], 3.18% (inactive); in assay [13], -12.4% (inactive). For the same molecule, in assay [15], the max response was 3.21% (inactive). The activity change % (negative = inhibition) in [7] was -4.48% (inactive). Moreover, the results for the activation in assay [8] and in assay [9] were -2.73% (inactive) and 3.82% (inactive), respectively.
With `c1ccc(-c2ccc(-c3ccccc3)cc2)cc1`, the Potency entry in [1], in assay [2], in assay [18], in [19] and in assay [14] was “inactive” in each case. The activation in [16] is -0.857% (inactive); in [9], 6.5% (inactive). In addition, the max response in [17] is -0.983%; in assay [5] it was -5.51%; in assay [6], 1.88% (inactive); in assay [10], -0.186% (inactive); in [12], -5.82% (inactive); in [13] it was -2.69% (inactive). For the same molecule, the result in assay [3] and in [20] was inactive. For the same molecule, the activity change % (negative = inhibition) in assay [7] was 2.31% (inactive).
Turning to `CCCCCCCCCCO`, the Potency entry in assay [1], in [2], in assay [19], in assay [11] and in assay [14] was “inactive” each time. The activation in assay [16] was -0.536% (inactive) and 2.82% (inactive); in [8], 1.66% (inactive) and 2.49% (inactive); in assay [9], -1.2% (inactive) and 0.559% (inactive). Also, the result in assay [3] was inactive. Moreover, the max response in [4] was -3.16% and -6.7%; in assay [5], -1.67% and -3.39%; in assay [6], 6.68% (inactive) and -9.14% (inactive); in [10], -0.236% (inactive) and 5.87% (inactive); in assay [12] it was -7.77% (inactive) and 2.22% (inactive); in assay [13], -9.96% (inactive) and -5.95% (inactive). In assay [7], the activity change % (negative = inhibition) is 16.6% (inactive) and -15.4% (inactive).
Turning to `CC(C)OB(OC(C)C)OC(C)C`, the Potency result in assay [1], in [2], in assay [11] and in [14] was “inactive” each time. Besides, the molecule was called inactive in assay [3] and in [20]. For the same molecule, the max response in assay [4] is -15.5%; in assay [5], -7.32%; in assay [6], 0.387% (inactive); in [12], -7.65% (inactive); in [13] it was -7.12% (inactive); in [15], 0.348% (inactive). Moreover, the values for the activation in assay [8] and in assay [9] were 0.574% (inactive) and 9.09% (inactive), respectively.
Take `C/C(=C\C(C)CC(C)CC(C)C)C1CC(=O)OC1=O` (stereo unspecified): the Potency result in [1], in assay [2], in assay [18], in assay [19], in assay [11] and in assay [14] was “inactive” throughout. Further, the activation in assay [16] was -4.02% (inactive); in assay [8], -3.07% (inactive); in [9], 1.33% (inactive). Further, the max response in [17] was 29.8%; in [4] it was 7.08%; in assay [5] it was -6.65%; in assay [6], 4.94% (inactive); in assay [10], -0.902% (inactive); in assay [12], -17.9% (inactive). Further, the max response in assay [13] was -7.26% (inactive); in [15] it was 3.67% (inactive). The call in assay [3] and in [20] was inactive. Also, the activity change % (negative = inhibition) in assay [7] is 0.311% (inactive).
`COC(=O)c1ccc(C(=O)OC)cc1`: the Potency entry in [1], in assay [2], in [19], in assay [11] and in assay [14] was “inactive” throughout. For the same molecule, the outcome in assay [3] was inactive. Besides, the max response is -4.51% in assay [4]; -0.742% in assay [5]; -16.3% (inactive) in assay [6]; -0.437% (inactive) in assay [10]; -4.69% (inactive) in assay [12]; -3.92% (inactive) in assay [13]. In addition, the max response in assay [15] is 2.11% (inactive). Besides, the activation in assay [8] was -5.18% (inactive); in [9] it was 2.27% (inactive).
